Measured values as given in the supplement of paper PMC10981050.
Values joined by “and” are separate entries in the source; they are usually repeats but may differ in a detail not shown here. Identical values can stand only once. Counter-ions that a name gives are not always drawn.

Key:
Test in all cases: cell viability relative to vehicle control; higher = less cytotoxic
Conditions in all cases: 10 µM
K562 = system: K562
Summary of the method: (§1)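 CRISPR-edited mutant clones and isogenic wild-type clones from four leukaemia lines were screened against Selleck bioactive, kinase and epigenetic probe libraries, with identity-inconsistent compounds excluded. Each compound was acoustically dispensed at a single 10 µM dose into 384-well plates holding 2000 cells in 50 µL medium per well. After 48 h the supernatant was removed and CellTiter-Glo luminescence was read. Viability was expressed as percent of the on-plate vehicle control and analysed in Genedata Screener.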

MARIMO = system: MARIMO
Summary of the method: as §1

MOLM14 = system: MOLM14
Summary of the method: as §1

OCI-AML2 = system: OCI-AML2
Summary of the method: as §1

Structure (SMILES)	cell viability (K562; SRSF2 genotype: SRSF2 P95H/wt)	cell viability (K562; SRSF2 genotype: SRSF2 wt/wt) [%]	cell viability (MARIMO; SRSF2 genotype: SRSF2 P95H/wt) [%]	cell viability (MARIMO; SRSF2 genotype: SRSF2 wt/wt) [%]	cell viability (MOLM14; SRSF2 genotype: SRSF2 P95H/wt) [%]	cell viability (MOLM14; SRSF2 genotype: SRSF2 wt/wt) [%]	cell viability (OCI-AML2; SRSF2 genotype: P95H/wt) [%]	cell viability (OCI-AML2; SRSF2 genotype: wt/wt) [%]
O=c1c(-c2ccc(O)cc2)coc2cc(O)cc(O)c12 [Genistein]	97.4% and 105%	105	92.6	87.8	79.4	88.7	81.8	87.4
COc1ccccc1-c1cc(Nc2cccc(CS(N)(=O)=O)c2)ncn1	90.2% and 89.9%	91.5	29.4	45.6	26.5	5.12	18.1	30
C[C@@H]1O[C@@H](O[C@H]2[C@H](O[C@H]3CC[C@@]4(C)[C@@H](CC[C@]5(C)[C@@H]4CC=C4[C@@H]6CC(C)(C)CC[C@]6(C(=O)O[C@@H]6O[C@H](CO[C@@H]7O[C@H](CO)[C@@H](O)[C@H](O)[C@H]7O)[C@@H](O)[C@H](O)[C@H]6O)CC[C@]45C)[C@]3(C)CO)OC[C@H](O)[C@@H]2O)[C@H](O)[C@H](O[C@@H]2O[C@H](CO)[C@@H](O[C@@H]3O[C@H](CO)[C@@H](O)[C@H](O)[C@H]3O)[C@H](O)[C@H]2O)[C@H]1O [Macranthoidin B]	86.7% and 84.6%	85	83.6	94.2	86	86.6	91.4	86
c1ccc2c(CC3=NCCN3)cccc2c1 [Naphazoline hydrochloride (Naphcon)]	102% and 99.6%	94.5	106	107	97.1	103	97.8	106
COc1ccc(-c2ccc3c(N4CCOC[C@@H]4C)nc(N4CCOC[C@@H]4C)nc3n2)cc1CO	39.7% and 40.4%	35.5	54.4	46.2	30.4	26.2	26.5	27.7
CC1(C)C(O[C@@H]2OC[C@@H](O)[C@H](O)[C@H]2O)CC[C@]23CC24CC[C@]2(C)[C@@H]([C@@]5(C)CC[C@@H](C(C)(C)O)O5)[C@H](O)C[C@@]2(C)C4C[C@@H](O[C@@H]2O[C@H](CO)[C@@H](O)[C@H](O)[C@H]2O)C13 (stereo not given in full) [Astragaloside IV]	110% and 114%	113	112	102	108	114	116	102
Cc1cc(Nc2cc(N3CCN(C)CC3)nc(/C=C/c3ccccc3)n2)n[nH]1	19.4% and 23.7%	18.3	36	26.5	2.58	5.88	6.21	14.9
NNC(=O)c1ccncc1 [Isoniazid (Tubizid)]	106% and 109%	112	101	107	107	106	102	115
COC(=O)c1cc(OC)c2c(c1-c1c(C(=O)OC)cc(OC)c3c1OCO3)OCO2 [Bifendate]	109%	98.7	101	101	99.3	101	106	94.3
Cn1cc(-c2ccc3c(c2)CCN3C(=O)Cc2cccc(C(F)(F)F)c2)c2c(N)ncnc21	37.6% and 52.8%	39.2	60.5	62.1	16.1	16	26.3	28.8
CC(C)=C[C@H]1C[C@](C)(O)[C@@H]2[C@H]3CC[C@@H]4[C@@]5(C)CC[C@H](OC6OC[C@H](O)[C@H](O[C@@H]7O[C@H](CO[C@@H]8O[C@H](CO)[C@@H](O)[C@H](O)[C@H]8O)[C@@H](O)[C@H](O)[C@H]7O[C@@H]7OC[C@@H](O)[C@H](O)[C@H]7O)[C@H]6O[C@@H]6O[C@@H](C)[C@H](O)[C@@H](O)[C@H]6O)C(C)(C)[C@@H]5CC[C@@]4(C)C34CO[C@@]2(C4)O1 (stereo not given in full) [Jujuboside A]	109% and 107%	102	101	104	109	102	91.6	101
CCCCCCNC(=O)n1cc(F)c(=O)[nH]c1=O [Carmofur]	96% and 94.6%	82	74.1	81	42.2	27.3	57.9	58.3
OC[C@H]1O[C@@H](Oc2cc3c(O)cc(O)cc3[o+]c2-c2ccc(O)c(O)c2)[C@H](O)[C@@H](O)[C@@H]1O [Cyanidin-3-O-glucoside chloride]	93.5% and 89%	87.1	91.6	92.6	90.4	91.1	83	86.2
CCOCCn1c(C2CCN(CCc3ccc(C(C)(C)C(=O)O)cc3)CC2)nc2ccccc21 [Bilastine]	105% and 108%	113	107	104	107	106	108	96.2
CN[C@@H](C)C(=O)N[C@H](C(=O)N1CCC[C@H]1C(=O)Nc1snnc1-c1ccccc1)C1CCCCC1	98.6% and 96.3%	97.7	101	105	89.6	104	102	123
Clc1ccc2c(N3CCN(CCCN4CCN(c5ccnc6cc(Cl)ccc56)CC4)CC3)ccnc2c1 [Piperaquine phosphate]	99.4% and 95%	98.2	93.8	103	85.3	102	92.7	88
C[C@H](C[C@H](O)[C@H]1OC1(C)C)C1=C2C[C@H](O)[C@H]3[C@@]4(C)CCC(=O)C(C)(C)[C@@H]4CC[C@]3(C)[C@@]2(C)CC1 [Alisol B]	81.2% and 83.7%	78.7	70.8	48.2	86.7	87.4	70.3	72.7
O=C1c2ccccc2-c2n[nH]c3cccc1c23	95% and 105%	95.8	72.3	72	45	33.1	53.1	48.7

Structure (SMILES)	cell viability (K562; SRSF2 genotype: SRSF2 P95H/wt)	cell viability (K562; SRSF2 genotype: SRSF2 wt/wt) [%]	cell viability (MARIMO; SRSF2 genotype: SRSF2 P95H/wt) [%]	cell viability (MARIMO; SRSF2 genotype: SRSF2 wt/wt) [%]	cell viability (MOLM14; SRSF2 genotype: SRSF2 P95H/wt) [%]	cell viability (MOLM14; SRSF2 genotype: SRSF2 wt/wt) [%]	cell viability (OCI-AML2; SRSF2 genotype: P95H/wt) [%]	cell viability (OCI-AML2; SRSF2 genotype: wt/wt) [%]
CC(=O)c1ccc(C)cc1O [2'-Hydroxy-4'-methylacetophenone]	97.1% and 95%	104	95.6	103	102	102	94.5	107
CCN(CC)CC#CCOC(=O)C(O)(c1ccccc1)C1CCCCC1 (stereo not given) [Oxybutynin chloride]	94.9% and 97.5%	88.6	79.8	96	83	101	80.8	91.8
COc1ccc(Cl)cc1NC(=O)Nc1cc(C)nc2ccccc12	81.3% and 91.2%	87	98.8	99.1	87.6	90.1	82.7	74.1
OCCOCCN1CCN(C2=Nc3ccccc3Sc3ccccc32)CC1 [Quetiapine fumarate (Seroquel)]	91.1% and 95.4%	96.3	85.8	95.8	90	94.9	74.6	87
Fc1cc(-c2cccc3ncc(-c4cnn(C5CCNCC5)c4)nc23)cc(F)c1CN1CCOCC1	3.45% and 6.22%	7.58	31.9	5.4	0.59	0.69	0.94	2.89
CC(C)OC(=O)OCOP(=O)(CO[C@H](C)Cn1cnc2c(N)ncnc21)OCOC(=O)OC(C)C [Tenofovir Disoproxil Fumarate]	92.9% and 94.9%	82.2	79.8	79.2	34.7	28.4	14.3	22.9
CC[C@@]1(O)C(=O)OCc2c1cc1n(c2=O)Cc2cc3cc(O)ccc3nc2-1 [10-Hydroxycamptothecin]	8.49% and 21.1%	9.32	4.98	3.83	0.7	0.58	0.54	1.46
Cc1cccc(C)c1OCC(=O)N[C@@H](Cc1ccccc1)[C@@H](O)C[C@H](Cc1ccccc1)NC(=O)[C@H](C(C)C)N1CCCNC1=O [Lopinavir (ABT-378)]	85.5% and 94.8%	86.7	97.4	98.2	92.2	102	97.3	92.2
Nc1nc2[nH]cnc2c(=S)[nH]1 [Thioguanine]	25.9% and 28.5%	26.8	46.3	37.5	35.2	23	13.5	20.5
CC(C)=CC(O)C/C(C)=C/COc1c2ccoc2cc2oc(=O)ccc12 (stereo not given) [Notopterol]	72.4% and 82.5%	76.1	64.7	57.1	71.2	56.4	51.5	43
O=C(O)CSc1cc(NS(=O)(=O)c2ccc(Br)cc2)c2ccccc2c1O	86.4% and 79.9%	94.8	95.5	94.5	73.9	89.3	97.9	107
N#C[C@@H]1CCCN1C(=O)CNC12CC3CC(CC(O)(C3)C1)C2 [Vildagliptin (LAF-237)]	87.8% and 87.2%	84.8	81.8	88.6	83.9	89	88.8	87.7
CN1CC[C@@H](NC(=O)Nc2ccc(C#N)cc2)C[C@@H]1c1nc2ccccc2[nH]1	98.5% and 104%	107	104	109	98.8	100	98.1	112
O=c1cc(N2CCOCC2)oc2c(-c3ccc4c(c3)OCCO4)csc12	39.4% and 50.7%	46.9	36.4	30.9	15.7	18.2	3.38	11.7
CN(C)c1ccc(-c2nc3ncc(Cl)c(N4CCN(CC(=O)Nc5nccs5)CC4)c3[nH]2)cc1	95.8% and 101%	95.2	96.9	109	78.9	87.5	92.4	95.1
COc1ccc(-c2coc3cc(O)ccc3c2=O)cc1 [Formononetin (Formononetol)]	93.6% and 91.7%	86.4	82.4	91.4	99.9	99.6	86.7	80.2
CC(O)c1cc(C(=O)N[C@@H](C)Cn2ccc(-c3ccc(C#N)c(Cl)c3)n2)n[nH]1 (stereo not given in full)	87.9% and 91.4%	93.3	90.6	93.5	98.8	98	91.4	102
